About 79,000 compounds went through this panel and 15% of them were active in at least one assay; those are over-represented in the sample as a whole. Unmarked numbers belong to inactive results. Activity calls are given as the source filed them. Cut-off read from the data, not from the text of the source: active = growth inhibition above about 70%; inactive = the rest.
Columns and labels:
[1] = NCI Yeast Anticancer Drug Screen. Data for the rad52 strain (AID 147);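 note: 0% = growth of vehicle-treated control cultures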; conditions: S. cerevisiae rad52 mutant growth inhibition, stronger effect = higher value
Summary of the method: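 Screen used a yeast mutant impaired in DNA repair. After compound exposure, growth was measured. Values reflect inhibition compared with vehicle-treated cells.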

[2] = NCI Yeast Anticancer Drug Screen. Data for the wt1 strain (AID 149);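 note: 0% = growth of vehicle-treated wt1 cultures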; conditions: S. cerevisiae wt1 strain (SPY 50644) growth inhibition, stronger effect = higher value
Summary of the method: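 Readout: yeast growth inhibition, normalised to vehicle controls, in the wt1 strain exposed to test compounds.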

[3] = NCI Yeast Anticancer Drug Screen. Data for the rad50EPP+ strain (AID 151);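 note: 0% = growth of vehicle-treated control cultures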; conditions: S. cerevisiae rad50 mutant strain, stronger effect = higher value
Summary of the method: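 Exposing the rad50EPP+ strain to each compound, growth was compared with vehicle-only cultures to give inhibition.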

[4] = NCI Yeast Anticancer Drug Screen. Data for the mgt1 strain (AID 153); conditions: S. cerevisiae mgt1 mutant growth inhibition, stronger effect = higher value
Summary of the method: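 Genetically defined yeast (mgt1) treated with compound; inhibition of growth expressed against vehicle-treated controls.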

[5] = NCI Yeast Anticancer Drug Screen. Data for the rad50 strain (AID 155);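 note: 0% = growth of vehicle-only cultures of the same strain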; conditions: S. cerevisiae rad50 strain growth inhibition, stronger effect = higher value
Summary of the method: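 Compounds were tested on a yeast strain with an engineered DNA damage repair alteration; the reported value is growth inhibition normalised to vehicle treatment.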

[6] = NCI Yeast Anticancer Drug Screen. Data for the mec2-1 strain (AID 157); conditions: S. cerevisiae mec2-1 strain, stronger effect = higher value
Summary of the method: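 Readout is yeast growth inhibition, normalised to vehicle-treated controls, in the mec2-1 strain exposed to compound.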

[7] = NCI Yeast Anticancer Drug Screen. Data for the rad14 strain (AID 159);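 note: 0% = growth of vehicle-treated control cultures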; conditions: S. cerevisiae rad14 strain growth inhibition, stronger effect = higher value
Summary of the method: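 Compound-treated yeast with a defined DNA-repair lesion; growth inhibition normalised to vehicle-treated cultures.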

[8] = NCI Yeast Anticancer Drug Screen. Data for the sgs1 mgt1 strain (AID 161);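 note: 0% = growth of cultures given vehicle only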; conditions: S. cerevisiae sgs1 mgt1 strain, stronger effect = higher value
Summary of the method: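 Growth of a repair-deficient yeast mutant was monitored after compound treatment and expressed as inhibition relative to vehicle-treated cultures.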

[9] = NCI Yeast Anticancer Drug Screen. Data for the CLN2oe strain (AID 163);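 note: 0% = growth of vehicle-only control cultures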; conditions: S. cerevisiae CLN2oe strain, stronger effect = higher value
Summary of the method: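 Values reflect how much compound exposure reduced yeast growth, referenced to vehicle-exposed cells. Assay organism is a strain with a defined genetic change affecting cell-cycle control.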

[10] = NCI Yeast Anticancer Drug Screen. Data for the cln2 rad14 strain (AID 165);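 note: 0% = growth equal to vehicle treated cultures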; conditions: S. cerevisiae cln2 rad14 strain, stronger effect = higher value
Summary of the method: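 Relative to vehicle controls, growth inhibition of compound-treated cln2 rad14 yeast was recorded.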

[11] = NCI Yeast Anticancer Drug Screen. Data for the bub3 strain (AID 167); conditions: S. cerevisiae bub3 mutant strain, stronger effect = higher value
Summary of the method: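 Growth of a checkpoint-deficient yeast mutant is measured after compound exposure. Values represent inhibition relative to vehicle.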

[12] = NCI Yeast Anticancer Drug Screen. Data for the wt2 strain (AID 169);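 note: 0% = growth of vehicle-treated yeast cultures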; conditions: S. cerevisiae wt2 strain growth inhibition, stronger effect = higher value
Summary of the method: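 Values express reduction in yeast growth under compound treatment, referenced to vehicle-treated cells.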

[13] = NCI Yeast Anticancer Drug Screen. Data for the mlh1 strain (AID 171);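 note: 0% = growth of vehicle-treated control cultures of the same strain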; conditions: S. cerevisiae mlh1 strain growth inhibition, stronger effect = higher value
Summary of the method: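 Steps: expose the defined-mutant yeast strain to compound; expose a parallel culture to vehicle; measure growth; express compound effect as inhibition relative to the vehicle culture.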

[14] = NCI Yeast Anticancer Drug Screen. Data for the sgs1 strain (AID 173);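 note: 0% = growth of vehicle-only control cultures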; conditions: S. cerevisiae sgs1 mutant, stronger effect = higher value
Summary of the method: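 Treat defined-mutant yeast with compound; measure growth; calculate inhibition relative to vehicle-treated cells.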

[15] = NCI Yeast Anticancer Drug Screen. Data for the mlh1 rad18 strain (AID 175); conditions: S. cerevisiae mlh1 rad18 strain growth inhibition, stronger effect = higher value
Summary of the method: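 Test agents were incubated with a yeast strain of defined genotype (DNA damage repair defect). Inhibition of growth was derived by comparison with vehicle-exposed cultures.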

[16] = NCI Yeast Anticancer Drug Screen. Data for the rad18 strain (AID 177); conditions: S. cerevisiae rad18 mutant growth inhibition, stronger effect = higher value
Summary of the method: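 A genetically defined yeast mutant impaired in DNA damage repair was treated with test compounds, then its growth was measured against cultures receiving vehicle alone.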

[17] = at 5.0 µM (retest, dose inferred, filed as 0.5)
[18] = at 50.0 µM (retest, dose inferred, filed as 5.0)

c1cc(-c2sc(-c3ccncc3)c(-c3ccncc3)c2-c2ccncc2)ccn1
growth inhibition ([1]; at 1.2 µM): 4%
growth inhibition ([1]; at 3.7 µM): 17%
growth inhibition ([1]; at 11.0 µM): 63%
growth inhibition ([1]; at 33.0 µM): 91% (active)
growth inhibition ([1]; at 100.0 µM): 97% (active)
growth inhibition ([2]; at 1.2 µM): 2%
growth inhibition ([2]; at 3.7 µM): -1%
growth inhibition ([2]; at 11.0 µM): 0%
growth inhibition ([2]; at 33.0 µM): 12%
growth inhibition ([2]; at 100.0 µM): 58%
growth inhibition ([3]; at 1.2 µM): 5%
growth inhibition ([3]; at 3.7 µM): 18%
growth inhibition ([3]; at 11.0 µM): 34%
growth inhibition ([3]; at 33.0 µM): 68%
growth inhibition ([3]; at 100.0 µM): 82% (active)
growth inhibition ([4]; at 1.2 µM): 0%
growth inhibition ([4]; at 3.7 µM): 2%
growth inhibition ([4]; at 11.0 µM): 2%
growth inhibition ([4]; at 33.0 µM): 25%
growth inhibition ([4]; at 100.0 µM): 87% (active)
growth inhibition ([5]; at 1.2 µM): 10%
growth inhibition ([5]; at 3.7 µM): 19%
growth inhibition [5, 17]: 12%
growth inhibition ([5]; at 11.0 µM): 69%
growth inhibition ([5]; at 33.0 µM): 90% (active)
growth inhibition [5, 18]: 81% (active)
growth inhibition ([5]; at 50.0 µM): 96.3% (active)
growth inhibition ([5]; at 100.0 µM): 96% (active)
growth inhibition ([6]; at 1.2 µM): 3%
growth inhibition ([6]; at 3.7 µM): 3%
growth inhibition [6, 17]: -5%
growth inhibition ([6]; at 11.0 µM): 11%
growth inhibition ([6]; at 33.0 µM): 46%
growth inhibition [6, 18]: 0%
growth inhibition ([6]; at 50.0 µM): 21.1%
growth inhibition ([6]; at 100.0 µM): 93% (active)
growth inhibition ([7]; at 1.2 µM): 3%
growth inhibition ([7]; at 3.7 µM): -4%
growth inhibition ([7]; at 11.0 µM): 5%
growth inhibition ([7]; at 33.0 µM): 26%
growth inhibition ([7]; at 100.0 µM): 75% (active)
growth inhibition [8, 17]: -5%
growth inhibition [8, 18]: 50%
growth inhibition ([8]; at 50.0 µM): 46.8%
growth inhibition ([9]; at 1.2 µM): -7%
growth inhibition ([9]; at 3.7 µM): 1%
growth inhibition ([9]; at 11.0 µM): -1%
growth inhibition ([9]; at 33.0 µM): 25%
growth inhibition ([9]; at 100.0 µM): 89% (active)
growth inhibition [10, 17]: -48%
growth inhibition [10, 18]: 5%
growth inhibition ([10]; at 50.0 µM): 45.6%
growth inhibition ([11]; at 1.2 µM): 1%
growth inhibition ([11]; at 3.7 µM): 7%
growth inhibition [11, 17]: -12%
growth inhibition ([11]; at 11.0 µM): 25%
growth inhibition ([11]; at 33.0 µM): 54%
growth inhibition [11, 18]: 18%
growth inhibition ([11]; at 50.0 µM): 51.1%
growth inhibition ([11]; at 100.0 µM): 89% (active)
growth inhibition ([12]; at 1.2 µM): 0%
growth inhibition ([12]; at 3.7 µM): 0%
growth inhibition ([12]; at 11.0 µM): 0%
growth inhibition ([12]; at 33.0 µM): 17%
growth inhibition ([12]; at 100.0 µM): 79% (active)
growth inhibition ([13]; at 1.2 µM): 7%
growth inhibition ([13]; at 3.7 µM): 4%
growth inhibition ([13]; at 11.0 µM): 7%
growth inhibition ([13]; at 33.0 µM): 16%
growth inhibition ([13]; at 100.0 µM): 92% (active)
growth inhibition ([14]; at 1.2 µM): 3%
growth inhibition ([14]; at 3.7 µM): 7%
growth inhibition ([14]; at 11.0 µM): 15%
growth inhibition ([14]; at 33.0 µM): 42%
growth inhibition ([14]; at 100.0 µM): 77% (active)
growth inhibition [15, 17]: 2%
growth inhibition [15, 18]: 46%
growth inhibition ([15]; at 50.0 µM): 79.7% (active)
growth inhibition ([16]; at 1.2 µM): 10%
growth inhibition ([16]; at 3.7 µM): -1%
growth inhibition ([16]; at 11.0 µM): 6%
growth inhibition ([16]; at 33.0 µM): 23%
growth inhibition ([16]; at 100.0 µM): 86% (active)

— PubChem BioAssay (NCI)
